Sampled rows, rich in hits. Any-hit rate of the full collection: about 0.68%.
TbPYK inhibitor = blocks Trypanosoma brucei pyruvate kinase; TbPYK enzyme, Kinase-Glo Plus ATP luminescence, 45 min; AID 624173; 410,000 tested, 0.12% active; Potency, µM (top dose mostly 76.8 µM), for inactives: top-dose activity, negative = inhibition, usual class: inhibitors; note: potency is the fitted concentration of half-maximal effect; % is set by controls: 0 for no effect and ±100 for the full control effect; nearly all actives have a fitted effect of over 50% in size
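Luminescence from Kinase-Glo Plus, added after a 45-minute room-temperature reaction, served as the end-point read-out. The enzyme and substrate were preincubated with compound before ADP (130 uM final) initiated turnover. Concentration-effect curves came from normalized qHTS data.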
RE007 growth inh = less growth of the S. pombe RE007 Vpr strain; S. pombe RE007 Vpr strain, BacTiter-Glo ATP luminescence, 24 h; Potency, µM (titrated, usually from 92.2 µM), without a hit: at the top dose activity change, negative = less growth, hits mostly inhibitors; 360,000 tested, 0.21% active; AID 651644; active = well fitted falling curve with a large enough effect; inconclusive = small, poorly fitted or top-dose-only effect; inactive = no such curve, though single readings can be large or run the other way; note: potency is the fitted concentration of half-maximal effect; % is set by controls: 0 for no effect and ±100 for the full control effect; nearly all actives have a fitted effect of over 50% in size
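Fission yeast strain RE007, carrying one chromosomally integrated HIV-1 vpr copy, was seeded at OD 0.01 in PMG+AL medium with 23 nL pinned compound. After 24 h at 30 °C and 99% humidity, viability was read by BacTiter-Glo luminescence.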
AMA1-RON2 inh = disrupts binding of P. falciparum AMA1 to RON2; AlphaScreen AMA1-biotinylated RON2 peptide binding; Potency, µM (top dose mostly 58.2 µM), for inactives: at the highest dose activity change, negative = inhibition, hits mostly inhibitors; 360,000 tested, 0.2% active; AID 720542;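 note: potency is the fitted concentration of half-maximal effect; 0% = vehicle wells and -100% = peptide control; nearly all actives have a fitted effect of over 45% in size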
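AMA1 (3D7) with his tag at 25 nM final met compounds first, then biotinylated RON2 peptide at 25 nM; detection used donor plus acceptor beads, 10 µg/mL apiece, read by AlphaScreen after 30 min at room temperature.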
LmPK inhibitor = LmPK (Leishmania mexicana) enzyme inhibition; Q27686; purified LmPK, Kinase-Glo ATP luminescence, 1 h; Potency, µM (doses to about 57.5 µM), for the others: at the top dose activity change, negative = inhibition, actives largely listed as inhibitors; 290,000 tested, 0.37% active; AID 1721; note: potency is the fitted concentration of half-maximal effect; % is set by controls: 0 for no effect and ±100 for the full control effect
Target sequence (Q27686 whole entry, looked up): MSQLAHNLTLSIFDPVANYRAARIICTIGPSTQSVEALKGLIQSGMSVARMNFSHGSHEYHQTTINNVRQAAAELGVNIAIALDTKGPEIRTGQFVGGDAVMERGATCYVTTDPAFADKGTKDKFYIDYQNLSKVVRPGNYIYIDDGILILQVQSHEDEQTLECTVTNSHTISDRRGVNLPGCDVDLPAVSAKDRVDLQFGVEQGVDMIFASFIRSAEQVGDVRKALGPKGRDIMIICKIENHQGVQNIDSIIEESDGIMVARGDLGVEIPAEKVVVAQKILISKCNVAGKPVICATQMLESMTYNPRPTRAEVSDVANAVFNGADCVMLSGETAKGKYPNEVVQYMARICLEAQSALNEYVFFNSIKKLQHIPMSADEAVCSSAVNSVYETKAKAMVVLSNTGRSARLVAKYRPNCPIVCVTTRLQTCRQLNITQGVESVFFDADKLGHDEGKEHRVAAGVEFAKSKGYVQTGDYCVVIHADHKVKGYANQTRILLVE
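Purified LmPK (0.1 nM) converted ADP (0.1 mM) to ATP with PEP (0.5 mM) in imidazole buffer pH 7.2 with KCl and MgCl2, 1 h at room temperature. ATP was read by Kinase-Glo luminescence; data normalized to uninhibited and no-enzyme controls.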
LmPK inh confirm = Confirms inhibition of Leishmania mexicana pyruvate kinase | purified LmPK, Kinase-Glo ATP luminescence, 1 h | AID 2559 | Potency, µM (titrated, usually from 57.5 µM), inactives show at the highest dose activity change, negative = inhibition, actives largely listed as inhibitors | shares compounds with LmPK inhibitor | 150 tested, 40% active;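 active = compounds giving a full or partial concentration-response curve, as inhibitors or activators; inconclusive = weak, top-dose-only or unclear curve responses; inactive = no response at any tested dose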
* = called active by the depositor. Unless noted, calls come from the whole dose curve; as a rule, active = well fitted curve in the direction sought with a large enough effect; inconclusive = small, poorly fitted or top-dose-only effect, or another doubt; inactive = no such curve, though single readings can be large; an effect the other way counts as inactive or inconclusive.

Screening CN(Cc1ccon1)Cc1cn(C)nc1-c1ccc2c(c1)OCCO2 returned TbPYK inhibitor -0.9%, RE007 growth inh -11.6%, AMA1-RON2 inh 29.9%, LmPK inhibitor 5.9% and LmPK inh confirm -5.1%.
`N/C(=N\OC(=O)c1ccc(Br)o1)c1ccccn1` gave TbPYK inhibitor -21.5%, RE007 growth inh inconclusive, AMA1-RON2 inh 46.3% and LmPK inhibitor 12.6µM*.
`CCSS(=O)(=O)c1cccc2cccnc12` gave TbPYK inhibitor 10µM*, RE007 growth inh 5.62µM*, AMA1-RON2 inh 1.5% and LmPK inhibitor 47.3%.
Screening CC(Sc1ccsc1[N+](=O)[O-])C(=O)NCCc1ccc(Cl)cc1 (stereo not given) returned TbPYK inhibitor -5.6%, RE007 growth inh 10.1%, AMA1-RON2 inh 0.6% and LmPK inhibitor -0.8%.
Screening Cc1ccc(-n2[nH]c(C)c(/C=N/c3ccccn3)c2=O)cc1 returned TbPYK inhibitor 2.6%, RE007 growth inh inconclusive, AMA1-RON2 inh 3.0%, LmPK inhibitor -19.6% and LmPK inh confirm inconclusive.
For O=[N+]([O-])c1ccccc1/C=C/C=N/N1CCCCC1 the results were TbPYK inhibitor -0.2%, RE007 growth inh -25.2%, AMA1-RON2 inh 10µM* and LmPK inhibitor -9.1%.
Screening O=S(=O)(Nc1ccc(O)c(NS(=O)(=O)c2ccccc2)c1)c1ccccc1 returned TbPYK inhibitor -28.4%, RE007 growth inh -1.1%, AMA1-RON2 inh -7.4%, LmPK inhibitor 0.447µM* and LmPK inh confirm 3.7%.
`Cc1ccc(-c2noc(-c3ccc(N4CCN(C)CC4)c([N+](=O)[O-])c3)n2)cc1` gave TbPYK inhibitor 4.5%.
`O=C(CSc1nnnn1-c1ccccc1)NCc1cccs1` gave TbPYK inhibitor 1.2%, RE007 growth inh 2.9%, AMA1-RON2 inh 19.8% and LmPK inhibitor 5.6%.
`O=C1c2ccccc2-c2onc3ccc(NCCCn4ccnc4)c1c23` gave TbPYK inhibitor 0.9%, RE007 growth inh 14.3%, AMA1-RON2 inh 23.8µM* and LmPK inhibitor -24.8%.
O=C(N/N=C/c1sc2ccccc2c1O)c1ccccc1 was read as TbPYK inhibitor -2.3%, RE007 growth inh 44.7µM*, AMA1-RON2 inh 43.7% and LmPK inhibitor -4.1%.
Screening CC1CC(C)CN(S(=O)(=O)c2ccc3c(c2)CC(C)N3C(=O)C2CCC2)C1 (stereo not given) returned TbPYK inhibitor -3.0%, RE007 growth inh 13.7%, AMA1-RON2 inh -0.3% and LmPK inhibitor 4.4%.
COc1ccc(/C=N/NC(N)=S)cc1OC(=O)c1cccc2ccccc12 was read as TbPYK inhibitor -1.6%, RE007 growth inh 4.0%, AMA1-RON2 inh 5.8%, LmPK inhibitor -1.1% and LmPK inh confirm -0.7%.
CCOC(=O)N=S(N)(=O)c1ccccc1 (stereo not given) was read as TbPYK inhibitor 6.7%, RE007 growth inh -14.7%, AMA1-RON2 inh -0.2% and LmPK inhibitor 2.9%.
For Cc1nc2cc(-c3ccccc3)sc2c(=O)n1N the results were TbPYK inhibitor 10µM*, RE007 growth inh inconclusive, AMA1-RON2 inh -0.7%, LmPK inhibitor 2.24µM* and LmPK inh confirm 4.61µM*.
`Fc1ccccc1-c1n[nH]c(=S)n1/N=C/c1c[nH]c2ccccc12` gave TbPYK inhibitor inconclusive, RE007 growth inh 0.9%, AMA1-RON2 inh 51.7% and LmPK inhibitor 10µM*.
Screening COc1ccc(C(=O)N/N=C/c2sc3ccccc3c2O)cc1 returned TbPYK inhibitor 1.9%, RE007 growth inh inconclusive, AMA1-RON2 inh 15.9% and LmPK inhibitor -4.1%.
CCn1c(SCC(=O)Nc2sc3c(c2C#N)CCC(C(C)(C)C)C3)nnc1-c1ccco1 (stereo not given) was read as TbPYK inhibitor 3.3%, RE007 growth inh 1.3%, AMA1-RON2 inh 1.8%, LmPK inhibitor 4.5% and LmPK inh confirm 6.8%.
For O=C(O)CSc1ccc(NC(=O)Nc2ccccc2F)cc1 the results were TbPYK inhibitor inconclusive, RE007 growth inh inconclusive, AMA1-RON2 inh 13.4% and LmPK inhibitor 15.8µM*.
